High-throughput results (PubChem)
A selection: hits, their analogues and other compounds. The true share with any hit is near 2.2%.
ANO1 activ: mouse TMEM16A channel activation, primary screen; HEK293 TMEM16A/YFP-H148Q/I152L, iodide quench fluorescence; hits give low values; B-score at 10 µM; 340,000 compounds, 0.3% hits; AID 623877;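 active = fluorescence-ratio B-score plate-corrected deviation score at least 3 library SD below zero, with starting fluorescence score within 5 deviations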;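 note: channel opened by trigger with iodide after compound preincubation; score built on the fluorescence ratio of max minus min over baseline; more negative score means more quench and so TMEM16A activation or potentiation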
CHO-K1 Ca antag: counter-screen for M1 antagonists: effect in parental CHO-K1 cells; ATP-induced calcium, Fluo-8 fluorescence; inhibition, % at 3 µM; AID 602250; 360,000 compounds, 0.6% hits;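 active = inhibition above a per-plate cutoff, the plate's mean sample inhibition plus 3 SD, cut at about 24% in these data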
CHO-K1 Ca PAM: nonselective activator or artifact in parental CHO-K1 calcium assay; ATP EC20, Fluo-8 calcium fluorescence; 0% at ATP EC20, 100% at ATP max; activation, % at 3 µM; 360,000 compounds, 0.02% hits; AID 602247;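 active = activation above the run cutoff, the mean activation of all test compounds plus 3 SD, cut at about 40% in these data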;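 note: peak over basal fluorescence ratio in a 140 s read after ATP addition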
M1 ag parental: nonselective activator or artifact in parental CHO-K1 cells. Fluo-8 calcium fluorescence; scaled to maximal ATP response, vehicle zero. activation, % at 3 µM. 360,000 compounds, 0.48% hits. AID 602248; in the data active = activation above about 15%;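 note: untransfected CHO-K1 host cells lacking M1 receptor as counterscreen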
NTR1 agonist: NTR1 (human) agonism; P30989; NTR1-U2OS beta-arrestin-GFP spot imaging, agonist mode; activation, % at 20 µM; 330,000 compounds, 0.17% hits;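 active = activation at or above 40% of the spot to cytoplasm intensity ratio, with at least 20 cells analyzed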
TMEM16A inh: inhibitors of mouse TMEM16A calcium-activated chloride channel. normalized B-score (activity score, 25-100; higher = stronger inhibition) at 10 µM. 310,000 compounds, 1.2% hits. Q8BHY3. AID 588511. HEK293 TMEM16A/YFP iodide influx fluorescence, ionomycin;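 active = ratio plate-corrected score three or more library SD toward inhibition, starting fluorescence score within five deviations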;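 note: score derived from kinetic fluorescence span divided by baseline fluorescence per well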
TMEM16A reconf: TMEM16A (mouse) chloride channel inhibition, re-confirmation | shares compounds with TMEM16A inh | HEK293 TMEM16A/YFP-H148Q, iodide quench fluorescence; ionomycin added to raise cell calcium | inhibition, % at 10 µM | 2,300 compounds, 39% hits;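 active = mean duplicate percent inhibition, scaled so buffer wells are 0 and the reference blocker 100, over three buffer SD above buffer mean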
HEK293 Ca mobil: alters calcium mobilization in TMEM16A HEK293 cells, counter-screen; shares compounds with TMEM16A inh; TMEM16A/YFP HEK293, Fluo4 calcium mobilization; calcium response (% of ionomycin), % at 10 µM; 2,300 compounds, 2% hits;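 active = duplicate-averaged calcium signal over 20% of the ionomycin maximum, relative to buffer baseline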;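 note: each well's signal is peak minus trough fluorescence divided by its pre-addition baseline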
Parental YFP cnt: parental YFP-HEK293 iodide quench counter-screen activity; shares compounds with TMEM16A inh; ionomycin; YFP ratio F(max-min)/F0 at 10 µM; 2,300 tested, under 10 active;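 active = yellow fluorescent protein signal ratio exceeding the buffer control mean by over 5 SD of those controls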;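 note: ratio is mean of duplicate wells from kinetic YFP trace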
ClC-1 rat inh: blocks the rat ClC-1 voltage-dependent chloride channel. ratio percent, % at 10 µM. 2,300 tested, under 10 active. shares compounds with TMEM16A inh. CHO ClC-1-YFP, iodide influx fluorescence quench; iodide control reads 0, buffer control 100. AID 652236;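 active = duplicate-mean ratio percent above the mean of iodide-only control wells, which defines zero, plus 5 of their SD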;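 note: higher percent means stronger block of ClC-1 iodide influx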
Target sequence (P35524 whole entry, looked up): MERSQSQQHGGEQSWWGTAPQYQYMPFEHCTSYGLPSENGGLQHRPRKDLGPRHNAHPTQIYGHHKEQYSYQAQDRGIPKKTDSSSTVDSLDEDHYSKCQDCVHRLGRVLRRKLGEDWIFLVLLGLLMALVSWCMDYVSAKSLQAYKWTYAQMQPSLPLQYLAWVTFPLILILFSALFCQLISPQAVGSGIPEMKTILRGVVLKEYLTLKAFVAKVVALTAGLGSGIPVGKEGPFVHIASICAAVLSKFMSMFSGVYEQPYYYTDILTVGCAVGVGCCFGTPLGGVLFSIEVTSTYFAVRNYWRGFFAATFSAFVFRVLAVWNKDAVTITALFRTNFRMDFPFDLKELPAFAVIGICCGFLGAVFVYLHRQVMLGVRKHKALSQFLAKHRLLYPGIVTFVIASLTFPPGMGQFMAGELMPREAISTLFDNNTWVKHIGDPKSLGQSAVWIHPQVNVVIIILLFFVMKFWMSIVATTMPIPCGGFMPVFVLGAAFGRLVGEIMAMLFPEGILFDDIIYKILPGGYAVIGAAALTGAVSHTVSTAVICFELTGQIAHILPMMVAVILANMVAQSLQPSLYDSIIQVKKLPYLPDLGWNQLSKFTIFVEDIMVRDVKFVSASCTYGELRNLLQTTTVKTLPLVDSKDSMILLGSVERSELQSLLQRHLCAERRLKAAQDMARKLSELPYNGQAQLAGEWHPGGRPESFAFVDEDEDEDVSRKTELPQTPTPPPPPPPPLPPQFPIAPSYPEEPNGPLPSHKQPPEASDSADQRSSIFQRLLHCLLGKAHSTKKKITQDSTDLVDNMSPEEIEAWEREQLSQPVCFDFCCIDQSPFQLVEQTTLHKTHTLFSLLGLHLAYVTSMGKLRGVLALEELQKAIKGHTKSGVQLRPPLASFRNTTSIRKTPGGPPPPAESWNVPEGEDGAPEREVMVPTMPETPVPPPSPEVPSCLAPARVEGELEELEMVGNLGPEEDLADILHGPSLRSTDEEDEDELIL
Each line names hits and unclear results; the compound was inactive in the other large screens (follow-up assays come after a bar, where shown).

Cc1[nH]n(-c2ccccc2)c(=O)c1C(c1ccc(O)c([N+](=O)[O-])c1)c1c(C)[nH]n(-c2ccccc2)c1=O	TMEM16A inh 100 | TMEM16A reconf 34.5% | HEK293 Ca mobil inactive | Parental YFP cnt inactive | ClC-1 rat inh inactive
CC1(C(=O)NS(=O)(=O)c2ccc(C#N)cc2)CCN1C(=O)C1CCCCC1 (stereo not given)	none (no result: ANO1 activ, NTR1 agonist, TMEM16A inh)
CC(C)Cc1csc(NC(=O)c2ccc(Cl)cc2)c1C(=O)O	TMEM16A inh 25 | TMEM16A reconf 39% | HEK293 Ca mobil inactive | Parental YFP cnt inactive | ClC-1 rat inh inactive
Cc1csc2c(N3CCN(C(=S)Nc4ccc(C(F)(F)F)cc4)CC3)ncnc12	CHO-K1 Ca antag 28, TMEM16A inh 100 | TMEM16A reconf inactive | HEK293 Ca mobil inactive | Parental YFP cnt inactive | ClC-1 rat inh inactive
C[C@H](NC(=O)[C@@H]1CCCN1C(=O)[C@@H]1CCCN1C(=O)c1cccs1)c1ccccc1	none (no result: ANO1 activ, NTR1 agonist, TMEM16A inh)
CCN(c1ccc(OC)cc1)S(=O)(=O)c1ccc(-c2cc(C)no2)s1	none
O=C(c1ccc(CSc2ccc(Cl)cc2)o1)N1CCOCC1	none (no result: ANO1 activ, NTR1 agonist, TMEM16A inh)
CCOc1ccc(C(=O)C(CCC(CN(C)C)C(=O)c2ccc(OCC)cc2)CN(C)C)cc1 (stereo not given)	none (no result: NTR1 agonist, TMEM16A inh)
COc1ccc(S(=O)(=O)N2CCCCC2)cc1NC(=O)CCOc1cc(C)ccc1C	none (no result: TMEM16A inh)
COc1ccc(Cn2c(CCC(=O)Nc3ccc(CC#N)cc3)nc3cccnc32)cc1	TMEM16A inh 25 | TMEM16A reconf inactive | HEK293 Ca mobil inactive | Parental YFP cnt inactive | ClC-1 rat inh inactive
Cc1nn(C)c(C)c1N1C(=O)c2cccc3c(Br)ccc(c23)C1=O	none
CCCCCCCn1c(=O)c(C(=O)OC)c(N)c2ccccc21	M1 ag parental 23, TMEM16A inh 25 | TMEM16A reconf 43% | HEK293 Ca mobil inactive | Parental YFP cnt inactive | ClC-1 rat inh inactive
C/C(=N\NC(=O)c1ccc(CSc2nncn2C)cc1)c1ccc(Cl)cc1	none
CC(=O)c1cccc(NS(=O)(=O)c2ccc(N/C=C\C(=O)c3ccc(F)cc3)cc2)c1	TMEM16A inh 100 | TMEM16A reconf 32.0% | HEK293 Ca mobil inactive | Parental YFP cnt inactive | ClC-1 rat inh inactive
Cc1ccc(-c2nnc(NC3CCCC3)s2)cc1	none
Cn1c(=S)c2[nH]c(SCCN3CCCC3)nc2n(C)c1=O	none
CC1Sc2ccc(S(=O)(=O)N3CCC(C(=O)Nc4ccc(Cl)cc4)CC3)cc2NC1=O (stereo not given)	CHO-K1 Ca antag 31.3, TMEM16A inh 25 | TMEM16A reconf 32.0% | HEK293 Ca mobil inactive | Parental YFP cnt inactive | ClC-1 rat inh inactive
Cc1ccc(-c2csc(NC(=O)c3ccc(Br)cc3)c2C(=O)O)cc1	TMEM16A inh 100 | TMEM16A reconf 28% | HEK293 Ca mobil inactive | Parental YFP cnt inactive | ClC-1 rat inh inactive
Cc1ccc(N2C(=O)/C(=C\c3ccco3)SC2=S)cc1	TMEM16A inh 100 | TMEM16A reconf inactive | HEK293 Ca mobil inactive | Parental YFP cnt inactive | ClC-1 rat inh inactive
CCCCCCCCCCOC(=O)Cn1c(COc2ccc(Cl)cc2)[n+](C)c2ccccc21	none
OCC1(Cc2ccccc2)CCN(Cc2cnc(-c3ccc(Cl)cc3)nc2)CC1	none | TMEM16A reconf inactive | HEK293 Ca mobil inactive | Parental YFP cnt inactive | ClC-1 rat inh inactive
Cc1ccc(CNn2cnnc2SCc2ccc(F)cc2)cc1	TMEM16A inh 100 | TMEM16A reconf inactive | HEK293 Ca mobil inactive | Parental YFP cnt inactive | ClC-1 rat inh inactive
Cn1c2c(c3ccccc31)CCN(CCCCN1CCN(c3ccccc3)CC1)C2=O	none (no result: NTR1 agonist, TMEM16A inh)
CC1CC(C)CN(c2cc(=O)n(Cc3ccc(F)cc3)c(=O)[nH]2)C1 (stereo not given)	TMEM16A inh 100 | TMEM16A reconf inactive | HEK293 Ca mobil inactive | Parental YFP cnt inactive | ClC-1 rat inh inactive
Cc1ccc(Sc2c(CO)c(-c3ccccc3)nn2C)cc1	TMEM16A inh 100 | TMEM16A reconf 27.5% | HEK293 Ca mobil 22.5% | Parental YFP cnt inactive | ClC-1 rat inh inactive
O=C(CSc1nc2ccccc2s1)Nc1ccc(N2CCOCC2)c(Cl)c1	TMEM16A inh 100 | TMEM16A reconf inactive | HEK293 Ca mobil inactive | Parental YFP cnt inactive | ClC-1 rat inh inactive
CCn1c(=O)c(C(=O)NNC(=O)c2ccccc2F)c(O)c2ccccc21	TMEM16A inh 25 | TMEM16A reconf 22% | HEK293 Ca mobil 48% | Parental YFP cnt inactive | ClC-1 rat inh inactive
NC(=O)c1cc(S(=O)(=O)N2CCCCC2)cs1	none
Cc1ccc(C)c(N2CCN(S(=O)(=O)c3csc(C(N)=O)c3)CC2)c1	TMEM16A inh 25 | TMEM16A reconf inactive | HEK293 Ca mobil inactive | Parental YFP cnt inactive | ClC-1 rat inh inactive
O=C(Nc1ccccc1N1CCOCC1)c1ccccc1NS(=O)(=O)c1ccc(F)c(F)c1	CHO-K1 Ca antag 24.1, TMEM16A inh 100 | TMEM16A reconf 31.0% | HEK293 Ca mobil inactive | Parental YFP cnt inactive | ClC-1 rat inh inactive
C[C@@H]1CN([C@H](C)CO)C(=O)CCCn2cc(nn2)CO[C@H]1CN(C)C(=O)Nc1ccc2c(c1)OCO2	none (no result: ANO1 activ, NTR1 agonist, TMEM16A inh)
Cc1ccc(-n2c(C)cc(C(=O)COC(=O)c3c(C)noc3C)c2C)cc1	TMEM16A inh 100 | TMEM16A reconf inactive | HEK293 Ca mobil inactive | Parental YFP cnt inactive | ClC-1 rat inh inactive
Cc1cc(C(=O)OCC(=O)Nc2cccc(S(=O)(=O)N(C)C)c2)c(C)o1	none
CCCc1ccc(Oc2c(-c3ccc(O)c(C)c3O)n[nH]c2C)cc1	TMEM16A inh 100 | TMEM16A reconf inactive | HEK293 Ca mobil inactive | Parental YFP cnt inactive | ClC-1 rat inh inactive
COc1cccc(N2CCN(c3ncnc4c3cnn4-c3ccc(C)cc3C)CC2)c1	TMEM16A inh 100 | TMEM16A reconf 32% | HEK293 Ca mobil inactive | Parental YFP cnt inactive | ClC-1 rat inh inactive
O=C(COC(=O)c1ccc(O)cc1)Nc1cccc(S(=O)(=O)N2CCCCC2)c1	TMEM16A inh 25 | TMEM16A reconf inactive | HEK293 Ca mobil inactive | Parental YFP cnt inactive | ClC-1 rat inh inactive
Cc1cc(C)n2c(Nc3ccc4c(c3)OCCO4)c(-c3ccc(C)o3)nc2n1	none | TMEM16A reconf inactive | HEK293 Ca mobil inactive | Parental YFP cnt inactive | ClC-1 rat inh inactive
O=C(Nc1ccc(Cl)c(C(F)(F)F)c1)c1ccncc1	none
CCOc1ccc(OCC(O)CNC2CCN(Cc3ccccc3)CC2)cc1 (stereo not given)	none
